# Screens (PubChem BioAssay)
# Many of the other results were omitted from the sample, so hits are more common in it than they were.
# Giardia FBPA inh-1 – inhibitors of Giardia lamblia fructose-1,6-bisphosphate aldolase; A8B2U2; purified Giardia FBPA; Potency, µM (doses to about 59.6 µM), without a hit: at the highest dose activity, negative = inhibition, usual class: inhibitors; 290,000 compounds, 0.71% hits; AID 2451; also: potency is read from the fitted curve at half-maximal effect; % is scaled to controls: 0 for no effect and ±100 for the full control effect; nearly all actives have a fitted effect of over 55% in size
# Target sequence (A8B2U2 whole entry, looked up): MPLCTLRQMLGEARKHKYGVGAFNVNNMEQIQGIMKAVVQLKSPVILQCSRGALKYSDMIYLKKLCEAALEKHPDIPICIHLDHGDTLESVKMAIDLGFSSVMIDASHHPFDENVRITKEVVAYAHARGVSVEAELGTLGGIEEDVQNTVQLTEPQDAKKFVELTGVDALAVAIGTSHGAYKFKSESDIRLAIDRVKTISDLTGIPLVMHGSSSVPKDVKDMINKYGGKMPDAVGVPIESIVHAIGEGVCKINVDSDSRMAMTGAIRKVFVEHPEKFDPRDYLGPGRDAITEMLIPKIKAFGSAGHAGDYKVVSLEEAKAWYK
#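 Giardia FBPA (40 nM reagent) was preincubated 10 min at RT with compound (up to 57.5 uM final), then substrate plus GAPDH/TPI/NAD/arsenate coupling system with diaphorase/resazurin was added; resorufin fluorescence (525/598 nm) was read after 20 min.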
# TbPYK inhibitor – inhibitors of Trypanosoma brucei pyruvate kinase; 410,000 compounds, 0.12% hits; AID 624173; Potency, µM (highest dose often 76.8 µM), without a hit: at the top dose activity, negative = inhibition, hits mostly inhibitors; TbPYK enzyme, Kinase-Glo Plus ATP luminescence, 45 min; also: potency is read from the fitted curve at half-maximal effect; % is scaled to controls: 0 for no effect and ±100 for the full control effect; nearly all actives have a fitted effect of over 50% in size
#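 In this concentration-response screen, enzyme-free wells defined baseline while DMSO plates tracked drift. Each reaction combined TbPYK, substrate, compound and 130 uM ADP for 45 min at room temperature. Kinase-Glo Plus luminescence gave the signal.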
# RE007 growth inh – less growth of the S. pombe RE007 Vpr strain; S. pombe RE007 Vpr strain, BacTiter-Glo ATP luminescence, 24 h; Potency, µM (series often up to 92.2 µM), for inactives: top-dose activity change, negative = less growth, usual class: inhibitors; 360,000 compounds, 0.21% hits; AID 651644; active = well fitted falling curve with a large enough effect; inconclusive = small, poorly fitted or top-dose-only effect; inactive = no such curve, though single readings can be large or run the other way; also: potency is read from the fitted curve at half-maximal effect; % is scaled to controls: 0 for no effect and ±100 for the full control effect; nearly all actives have a fitted effect of over 50% in size
#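 Fission yeast strain RE007, carrying one chromosomally integrated HIV-1 vpr copy, was seeded at OD 0.01 in PMG+AL medium with 23 nL pinned compound. After 24 h at 30 °C and 99% humidity, viability was read by BacTiter-Glo luminescence.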
# Shiga toxin inh – Shiga toxin inhibition | Vero cells, Shiga toxin protein synthesis inhibition reporter | inhibition, % at 38.7 µM | 290,000 compounds, 9.2% hits | AID 2315; in the data active = inhibition mostly above about 28%, no sharp cut-off; inactive = mostly below about 43%; also: 0% is about no effect
# LmPK inh – LmPK (Leishmania mexicana) enzyme inhibition; 290,000 compounds, 0.37% hits; Potency, µM (highest dose often 57.5 µM), without a hit: at the top dose activity change, negative = inhibition, actives largely listed as inhibitors; Q27686; purified LmPK, Kinase-Glo ATP luminescence, 1 h; AID 1721; also: potency is read from the fitted curve at half-maximal effect; % is scaled to controls: 0 for no effect and ±100 for the full control effect
#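 0.1 nM LmPK, 0.5 mM PEP, 0.1 mM ADP; 50 mM imidazole pH 7.2, 7 mM MgCl2, 50 mM KCl; 1 h RT. Kinase-Glo luminescence readout, normalized to no-enzyme (full inhibition) and uninhibited wells.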
# CHX counter – counter-screen for Shiga toxin inhibitors: cycloheximide protein synthesis inhibition | cell reporter, cycloheximide protein synthesis inhibition counterscreen | max response, % | 300,000 compounds, 12% hits | AID 2314; in the data active = max response mostly above about 13%, no sharp cut-off; inactive = mostly below about 14%; also: read at 38.3 µM for the half of the compounds with a filed dose; 0% is about no effect
# Giardia growth – Giardia lamblia growth inhibition; shares compounds with Giardia FBPA inh-1; Giardia lamblia trophozoite growth inhibition; Potency, µM (top dose mostly 57.5 µM), without a hit: at the highest dose activity change, negative = inhibition, actives largely listed as inhibitors; 1,500 compounds, 5% hits; AID 2785;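 also: potency is read from the fitted curve at half-maximal effect; trophozoites exposed to compound for 48 h at 37 °C; % is scaled to controls: 0 for no effect and ±100 for the full control effect; nearly all actives have a fitted effect of over 70% in size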
# Mammal cell tox – mammalian cytotoxicity of Giardia aldolase inhibitor hits; 1,500 compounds, 4% hits; Potency, µM (top dose mostly 57.5 µM), for inactives: at the highest dose viability change, negative = toxicity, actives largely listed as inhibitors; mammalian cell viability counter-screen, qHTS; shares compounds with Giardia FBPA inh-1;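 also: Chinese hamster ovary cells used as mammalian cytotoxicity surrogate; viability measured as cellular ATP by luminescence; potency is read from the fitted curve at half-maximal effect; compound exposure lasted 48 h before reading; % is scaled to controls: 0 for no effect and ±100 for the full control effect; nearly all actives have a fitted effect of over 60% in size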
# Giardia FBPA inh-2 – confirmation of Giardia fructose-bisphosphate aldolase inhibitors. shares compounds with Giardia FBPA inh-1. purified Giardia aldolase enzyme activity, qHTS. Potency, µM (doses to about 57.5 µM), without a hit: top-dose activity change, negative = inhibition, hits mostly inhibitors. 1,500 compounds, 5% hits; also: potency is read from the fitted curve at half-maximal effect; % is scaled to controls: 0 for no effect and ±100 for the full control effect; nearly all actives have a fitted effect of over 45% in size
# Rabbit FBPA inh – selectivity test for Giardia aldolase inhibitors: rabbit aldolase; shares compounds with Giardia FBPA inh-1; Rabbit muscle FBPA enzyme inhibition, selectivity counter-screen; Potency, µM (doses to about 57.5 µM), without a hit: at the highest dose activity, negative = inhibition, hits mostly inhibitors; 1,500 compounds, 4% hits; AID 2794; also: potency is read from the fitted curve at half-maximal effect; % is scaled to controls: 0 for no effect and ±100 for the full control effect; nearly all actives have a fitted effect of over 60% in size
# Target sequence (P00883 whole entry, looked up): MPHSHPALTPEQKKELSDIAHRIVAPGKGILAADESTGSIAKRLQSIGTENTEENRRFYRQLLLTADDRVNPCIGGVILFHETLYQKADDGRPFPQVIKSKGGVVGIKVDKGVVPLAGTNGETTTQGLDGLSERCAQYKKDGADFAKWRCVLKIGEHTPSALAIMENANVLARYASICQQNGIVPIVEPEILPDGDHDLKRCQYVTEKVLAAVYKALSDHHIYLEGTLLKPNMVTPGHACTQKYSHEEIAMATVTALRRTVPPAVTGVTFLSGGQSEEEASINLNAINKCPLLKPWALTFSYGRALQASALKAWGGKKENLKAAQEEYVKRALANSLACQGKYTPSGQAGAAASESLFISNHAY
# GAPDH counter – counter-screen for Giardia aldolase inhibitors: GAPDH coupling enzyme. AID 2795. 1,500 compounds, 6% hits. GAPDH coupling enzyme counterscreen, biochemical, qHTS. Potency, µM (highest dose often 57.5 µM), without a hit: at the top dose activity change, negative = inhibition, hits mostly inhibitors. shares compounds with Giardia FBPA inh-1; also: potency is read from the fitted curve at half-maximal effect; % is scaled to controls: 0 for no effect and ±100 for the full control effect; nearly all actives have a fitted effect of over 55% in size
# * marks the source's active call; other numbers are inactive results; ? = inconclusive; . = no result shown; [ ] = remark or other dose. Unless noted, calls follow the shape of the dose curve; as a rule, active = well fitted curve in the direction sought with a large enough effect; inconclusive = small, poorly fitted or top-dose-only effect, or another doubt; inactive = no such curve, though single readings can be large; an effect the other way counts as inactive or inconclusive.
SMILES,Giardia FBPA inh-1,TbPYK inhibitor,RE007 growth inh,Shiga toxin inh,LmPK inh,CHX counter,Giardia growth,Mammal cell tox,Giardia FBPA inh-2,Rabbit FBPA inh,GAPDH counter
CCNc1nc(C(=O)O)nc(N2CCOCC2)n1,22µM*,2%,8%,16,-4%,7,18%[10.4 µM],4%,-5%,1%,8%
Cn1nnc(NC(=S)NC(=O)/C=C/c2ccco2)n1,3.5µM*,-22%,-9%,-4,13%,2,-28%[38.3 µM],-2%,-19%,-20%,-23%
O=C(CNCc1cccs1)Nc1ccc(N2CCCCCC2)cc1,18µM*,5%,15%,60*,-5%,27*,?,-11%,-15%,-14%,-13%
Cc1ccccc1-c1nc2cc(NC(=O)Cc3ccc(Cl)cc3)ccc2o1,.,-6%,.,.,.,.,.,.,.,.,.
Cc1ccc(NC(=S)N(CCN(C)C)Cc2cccs2)c(C)c1,14µM*,?,-10%,26,-8%,4,-5%[10.4 µM],-3%,-6%,4%,4%
COc1cccc(-c2nc(SCc3cccc(Br)c3)n3[nH]c(=O)cc3n2)c1,.,0%,.,.,.,.,.,.,.,.,.
COc1cccc(C(=O)NC(=S)Nc2ccccc2N2CCCCC2)c1,16µM*,-12%,-11%,25,-7%,4,?,-22%,-3%,-2%,7%
CCOC(=O)Cc1csc(NC(=O)CCCc2ccccc2)n1,35µM*,2%,-4%,9,-5%,7,-23%,-2%,-17%,-7%,-12%
Cn1ncc(C(N)=O)c1NC(=S)NC(=O)c1ccc(Br)o1,16µM*,-6%,-16%,-1,0%,1,-7%[10.4 µM],-9%,1%,5%,8%
COc1ccc(-c2[nH]c3ccccc3c2SCCNC(=O)c2cc(OC)c(OC)c(OC)c2)cc1,.,1%,.,.,.,.,.,.,.,.,.
COc1ccccc1NC(=O)Cn1c(SCC(=O)NCc2ccccc2)nc2ccccc21,.,0%,.,.,.,.,.,.,.,.,.
c1ccc(Cn2nnnc2C(c2ccncc2)N2CCOCC2)cc1 (stereo not given),2%,0%,10%,-6,0%,-2,.,.,.,.,.
O=C(N/N=C/c1ccccn1)c1ccco1,20µM*,7%,-16%,71*,1%,47*,-13%,-1%,-2%,-3%,-5%
CCOc1ccc(CNC(=O)C2CCN(S(=O)(=O)CC)CC2)cc1OC,1%,-7%,25%,-14,-1%,-5,.,.,.,.,.
Cc1ccc(NC(=O)c2ccc3c(c2)OCCO3)cc1C,-4%,0%,-23%,21,-7%,15,.,.,.,.,.
O=C(CNC1CC1)Nc1cc(C(F)(F)F)ccc1Cl,7.9µM*,1%,19%,12,-11%,13,?,-12%,-2%,4%,5%
OCCCNc1ccccc1,.,1%,.,.,.,.,.,.,.,.,.
O=C(NCCc1ccncc1)Nc1ccccc1,0%,0%,2%,12,3%,1,.,.,.,.,.
O=C(N/N=C/c1ccccn1)c1cccs1,13µM*,0%,-14%,76*,-5%,38*,-25%,-5%,1%,-2%,-1%
Cc1ccccc1OCc1nc(-c2ccc(NC(=O)c3ccc4c(c3)OCO4)cc2)no1,11%,6%,7%,20,-6%,15,.,.,.,.,.
N#Cc1ccc(Cl)cc1NC(=O)CNCc1cccs1,16µM*,35%,-2%,13,-3%,7,?,9%,2%,4%,8%
O=C(CSc1cccc[n+]1[O-])Nc1ccccc1Oc1ccccc1,6.3µM*,-4%,?,-9,-2%,9,8%[38.3 µM],20µM*,-20%,-5%,-9%
Cn1c(CNc2nc3ccccc3n2CCN2CCCCC2)nc2ccccc21,-6%,4%,?,-5,2%,-4,.,.,.,.,.
O=[N+]([O-])c1ccc(C(c2sc3nc(-c4ccco4)nn3c2O)N2CCN(c3cccc(Cl)c3)CC2)cc1 (stereo not given),.,-16%,.,.,.,.,.,.,.,.,.
O=C(COc1ccc(Br)cc1Cl)NC(=O)NC1CCCC1,.,5%,-17%,.,.,.,.,.,.,.,.
SMILES,Giardia FBPA inh-1,TbPYK inhibitor,RE007 growth inh,Shiga toxin inh,LmPK inh,CHX counter,Giardia growth,Mammal cell tox,Giardia FBPA inh-2,Rabbit FBPA inh,GAPDH counter
NC(=O)c1ccc(NC(=O)COC(=O)c2ccc3ccccc3n2)cc1,.,-2%,-14%,.,.,.,.,.,.,.,.
CC(C)(C)c1ccc(-c2nc3cc(NC(=O)c4cc5ccccc5o4)ccc3o2)cc1,.,-29%,.,.,.,.,.,.,.,.,.
COc1ccc(C(=O)N/N=C/c2ccccn2)cc1OC,16µM*,-2%,-5%,25,-3%,7,-14%,-4%,1%,0%,1%
COc1cccc(N2CCN(C(=O)c3cc4c(=O)n(Cc5ccco5)ccc4nc3C)CC2)c1,.,-9%,.,.,.,.,.,.,.,.,.
CCOc1ccc(CN2C(=O)c3ccccc3Sc3ccc(C(=O)NCc4ccco4)cc32)cc1,.,0%,.,.,.,.,.,.,.,.,.
COc1ccc(N=Cc2cc(Cc3ccccc3Cl)cc([N+](=O)[O-])c2O)cc1OC,0.56µM*,2%,11%,9,1%,11,2%[10.4 µM],11%,?,-21%,-26%
Cc1ccc(CCNC(=O)CCc2cn(Cc3ccccc3C)c3ccccc23)cc1,.,-4%,.,.,.,.,.,.,.,.,.
CCCC[C@H](NC(C)=O)C(=O)N[C@H]1CC(=O)NCCCC[C@@H](C(N)=O)NC(=O)[C@H](Cc2c[nH]c3ccccc23)NC(=O)[C@H](CCCN=C(N)N)NC(=O)[C@@H](Cc2ccccc2)NC(=O)[C@H](Cc2cnc[nH]2)NC1=O,3%,.,.,.,.,44,.,.,.,.,.
CCCSc1nc(SCC(=O)NCc2ccccc2)c2c3c(sc2n1)COC(C)(C)C3,4%,-14%,-5%,-2,9%,-5,.,.,.,.,.
Cc1ccc(/C=C/C(=O)Nc2nn[nH]n2)o1,?,?,3%,-8,3%,-3,.,.,.,.,.
CC(=O)NC(c1cccs1)c1cc([N+](=O)[O-])c2cccnc2c1O (stereo not given),?,5%,0%,-7,0%,-2,1%[38.3 µM],29µM*,?,?,13µM*
